A short description of assay [1]: Quantitative highthroughput screen to assess conditional lethalithy of NOMO1 cells grown in RPMI1640 with untreated serum (RPMI+s) (AID 1963876). Also: nearly all actives have a fitted effect of over 35% in size.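 As to viability: 100% = DMSO wells and 0% = empty wells without cells.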 In outline:
(§1)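 Each medium arm—HPLM with 10% dialyzed FBS, or RPMI1640 with 5 mM glucose and 10% untreated or dialyzed FBS—was screened against an 11-point, 3-fold compound titration for 48 h at 37 °C, with CellTiter-Glo luminescence as endpoint.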

A short description of assay [2]: Quantitative highthroughput screen to assess conditional lethalithy of NOMO1 cells grown in Human Plasma-Like Medium with dialyzed fetal bovine serum (HPLM+ds) (AID 1963878). Also: nearly all actives have a fitted effect of over 35% in size.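 As to viability: 100% = DMSO wells and 0% = empty wells on each plate.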 In outline:
as §1

The nature of assay [3]: Cellular viability qHTS for adrenocortical cancer (ACC) cell line SW-13 (AID 1963989). Also: nearly all actives have a fitted effect of over 65% in size.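 As to activity (max response): cells grown in serum-free medium with ITS supplement; % is scaled to controls: 0 for no effect and ±100 for the full control effect.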 The settings on record: SW-13 ACC cells viability, CellTiter-Glo, 48 h; activity (max response): hits give low values. An outline of the steps:
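Viability was read as CellTiter-Glo luminescence after 48 h compound treatment (up to 46 uM final) of SW-13 cells grown serum-free; titration curves were fit with a four-parameter logistic model to give IC50 and efficacy.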
In general terms: qHTS replaces the single test concentration by a dilution series.

Assay [4] can be described thus: Cellular viability qHTS for adrenocortical cancer (ACC) cell line NCI-H295R (AID 1963990). Also: nearly all actives have a fitted effect of over 60% in size. In outline:
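CellTiter-Glo ATP luminescence, read 48 h after compound addition, measured viability of NCI-H295R adrenocortical cells grown serum-free with ITS. Final concentrations spanned up to 46 uM. Data normalized to DMSO and doxorubicin, fitted for IC50 and maximal response.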

A short description of assay [5]: Quantitative highthroughput screen to assess conditional lethalithy of P12 Ichikawa cells grown in Human Plasma-Like Medium with dialyzed fetal bovine serum (HPLM+ds) (AID 1963879). Also: nearly all actives have a fitted effect of over 35% in size. As to viability: series mostly up to about 46 µM. The settings on record: Potency: viability. An outline of the steps:
as §1

Assay [6] can be described thus: Quantitative highthroughput screen to assess conditional lethalithy of P12 Ichikawa cells grown in RPMI1640 with dialyzed fetal bovine serum (RPMI+ds) (AID 1963880). Also: nearly all actives have a fitted effect of over 35% in size.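 As to viability: 100% = DMSO wells and 0% = empty wells on each plate.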 The settings on record: Potency: P12-Ichikawa viability. An outline of the steps:
as §1

A short description of assay [7]: Quantitative highthroughput screen to assess conditional lethalithy of P12 Ichikawa cells grown in RPMI1640 with untreated serum (RPMI+s) (AID 1963881). Also: nearly all actives have a fitted effect of over 35% in size.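 As to viability: series mostly up to about 46 µM; 100% = DMSO wells and 0% = empty wells without cells.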 To be noted: Potency: viability. In outline: as §1
Assay [8] can be described thus: Quantitative highthroughput screen to assess conditional lethalithy of SEM cells grown in RPMI1640 with unreated serum (RPMI+s) (AID 1963883). Also: nearly all actives have a fitted effect of over 35% in size.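 As to viability: 100% = DMSO wells and 0% = empty wells without cells.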 In outline: as §1
A short description of assay [9]: Quantitative highthroughput screen to assess conditional lethalithy of SEM cells grown in Human Plasma-Like Medium with dialyzed fetal bovine serum (HPLM+ds) (AID 1963882). Also: nearly all actives have a fitted effect of over 35% in size. As to viability: series mostly up to about 46 µM. In outline: as §1
Assay [10] is described as follows: Quantitative highthroughput screen to assess conditional lethalithy of SEM cells grown in RPMI1640 with dialyzed fetal bovine serum (RPMI+ds) (AID 1963884). Also: nearly all actives have a fitted effect of over 35% in size.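 As to viability: series mostly up to about 46 µM; 100% = DMSO control wells and 0% = empty wells without cells.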 In outline:
as §1

From PubChem BioAssay (NCATS) come the findings set out here.

The structures appear in SMILES notation. “And” between values parts separate entries of the source, which are not always exact repeats. Equal entries are not always repeated. Results filed as inconclusive are left out. Values without a mark were called inactive. The source made the active and inactive calls. Calls follow the shape of the dose curve; as a rule, active = well fitted curve in the direction sought with a large enough effect; inconclusive = small, poorly fitted or top-dose-only effect, or another doubt; inactive = no such curve, though single readings can be large; an effect the other way counts as inactive or inconclusive.
Potency is read from the fitted curve at half-maximal effect.

Consider `Cc1cnc(Nc2ccc(F)cc2Cl)nc1-c1c[nH]c(C(=O)N[C@H](CO)c2cccc(Cl)c2)c1`, for which the Potency in assay [1] was 1050 nM (active); in assay [2], 1660 nM (active); in [3], 20000 nM (active); in assay [4] it was 14100 nM (active).

With `CC(=O)C1=C(O)C=C2Oc3c(C(C)=O)c(O)c(C)c(O)c3C2(C)C1=O` (centres undefined), the Potency in assay [1] was 296 nM (active); in [5], 1480 nM (active); in assay [6], 2960 nM (active); in assay [7], 1320 nM (active). Besides, the Potency entry in assay [8] is “inactive”.

In the case of `O=C(CCc1ccc(O)cc1)c1c(O)cc(O)cc1O[C@@H]1O[C@H](CO)[C@H](O)[C@H](O)[C@H]1O`, the Potency entry in assay [1], in assay [5], in assay [6], in [7], in assay [9] and in assay [8] was “inactive” throughout.

`CC(C)(C)NC(=O)[C@H]1CC[C@H]2[C@@H]3CC[C@H]4NC(=O)C=C[C@]4(C)[C@H]3CC[C@]12C`: the Potency in assay [1] was 2350 nM (active); in assay [5], 10500 nM (active); in assay [7] it was 11800 nM (active). Besides, the Potency entry in assay [9], in assay [8], in [10] and in assay [4] was “inactive” throughout. In [3], the activity (max response) is -6.83% and 2.59%.

Take `CC(C)(C)c1[nH]cnc1C=c1[nH]c(=O)c(=Cc2ccccc2)[nH]c1=O`: the Potency was 6.8 nM (active) in assay [1]; 6.1 nM (active) in assay [5]; 10.8 nM (active) in [6]; 8.6 nM (active) in assay [7]; 4.8 nM (active) in assay [9]; 6.1 nM (active) in [8]. In addition, in [10], the Potency is 6.1 nM (active).

Take `CCOC(=O)C1=C(C)NC2=C(C(=O)CC(C)(C)C2)C1c1ccc(-c2ccccc2)cc1` (centres undefined): the Potency entry in assay [1], in [5] and in [6] was “inactive” throughout. Also, the activity (max response) in assay [3] was -12.6%.

For the compound `O=S(=O)(N=Cc1c(O)ccc2ccccc12)c1cccs1`, the Potency result in [1], in assay [6], in assay [7] and in assay [10] was “inactive” each time. Also, in assay [5], the Potency is 16600 nM (active).

Regarding `COC(=O)[C@@H]1[C@H]2C[C@@H]3c4[nH]c5ccccc5c4CCN3C[C@@H]2CC[C@@H]1O`, the Potency in assay [1] was 526 nM (active); in assay [5], 2960 nM (active); in assay [6], 5260 nM (active); in [7] it was 3320 nM (active). Moreover, the Potency result in assay [9], in assay [8] and in assay [10] was “inactive” in each case.

Regarding `COC[C@@H](c1ccc(C(F)(F)F)cc1)N1CCN(C2(C)CCN(C(=O)c3c(C)ncnc3C)CC2)C[C@H]1C`, the Potency in assay [1] is 2350 nM (active). In addition, the Potency entry in assay [5], in assay [6] and in assay [7] was “inactive” throughout. Besides, the activity (max response) in assay [3] is -14.2%.

On to `CNC(=O)CN1CCC(Oc2cc3c(Nc4cccc(Cl)c4F)ncnc3cc2OC)CC1`, for which the Potency in [1] is 372 nM (active); in assay [5], 2640 nM (active); in [7], 2090 nM (active); in assay [3], 562 nM (active). The Potency entry in assay [9] and in [4] was “inactive” each time.

`C[C@H]1O[C@@H](n2cc(F)c(=O)[nH]c2=O)[C@H](O)[C@H]1O`: the Potency entry in assay [1], in [5], in assay [6] and in assay [7] was “inactive” each time.

For `CCOC(=O)[C@H]1O[C@H]1C(=O)N[C@@H](CC(C)C)C(=O)NCCC(C)C`, in assay [1], the Potency was 23500 nM (active). Besides, the Potency result in [5], in assay [6], in assay [9], in assay [8] and in [10] was “inactive” in each case.

As to `COC(=O)[C@H](c1ccccc1Cl)N1CCc2sccc2C1`, the Potency is 1050 nM (active) in assay [1], 8330 nM (active) in assay [5], 11800 nM (active) in assay [6] and 9350 nM (active) in assay [7]. Besides, the Potency entry in [9], in [8], in assay [10] and in [4] was “inactive” in each case. Further, the activity (max response) in [3] is -22.7%.

On to `O=C(O)c1ccc(-c2cc3cccnc3c(-c3ccc4nonc4c3)n2)cc1`, for which the Potency entry in assay [1], in [5] and in assay [7] was “inactive” in each case.

`CC1(C)O[C@H]2C[C@@H]3[C@H]4CCC5=CC(=O)C=C[C@]5(C)[C@@]4(F)[C@@H](O)C[C@]3(C)[C@]2(C(=O)CO)O1`: the values for the Potency in assay [1], in assay [5] and in [6] were 9350 nM (active), 1480 nM (active) and 264 nM (active), respectively.

For `CC[C@@H]1C(=O)N(C)c2cnc(Nc3ccc(C(=O)NC4CCN(C)CC4)cc3OC)nc2N1C1CCCC1`, the Potency in assay [1] is 66.2 nM (active); in assay [5] it was 26.4 nM (active); in assay [6], 33.2 nM (active); in [7], 33.2 nM (active); in [9], 37.2 nM (active); in assay [8], 46.9 nM (active). In addition, the Potency in assay [10] was 46.9 nM (active); in assay [3], 35.5 nM (active).

For `N#CC(=C(N)Sc1ccccc1N)C(C#N)=C(N)Sc1ccccc1N`, the Potency entry in [1], in [5], in assay [6] and in [7] was “inactive” throughout.

In the case of `Cn1c2cc(S(C)=O)sc2c2cnn(Cc3cccc(N)c3)c(=O)c21` (centres undefined), the Potency entry in [1], in assay [2] and in assay [4] was “inactive” each time.

As to `Cc1ccc(O)c(C(CCN(C(C)C)C(C)C)c2ccccc2)c1` (centres undefined), the Potency entry in assay [1], in assay [5], in assay [6], in [7], in assay [8] and in [10] was “inactive” in each case. Moreover, the Potency entry in [4] was “inactive”. Besides, in assay [3], the activity (max response) was 1.99%.

`COc1cc(C(C)=O)ccc1OCCCN1CCC(c2noc3cc(F)ccc23)CC1`: the Potency entry in assay [1], in assay [5], in assay [6], in assay [7], in assay [9] and in assay [8] was “inactive” in each case. Moreover, the Potency entry in assay [10] and in assay [4] was “inactive” in each case.

On to `COc1cc(NC(=O)c2ccc(-c3ccc(Cl)cc3)o2)cc(OC)c1`, for which the Potency in [1] was 1870 nM (active). For the same compound, the Potency entry in assay [5], in assay [7], in assay [9], in [8] and in [10] was “inactive” throughout.
